Inconclusive results are not listed. Unmarked numbers belong to inactive results. Active and inactive are the calls of the source. Calls follow the shape of the dose curve; as a rule, active = well fitted activation curve with a large enough effect; inconclusive = small, poorly fitted or top-dose-only effect; inactive = no such curve, though single readings can be large or run the other way.
The molecules below were run against Cellular tumor antigen p53 (Homo sapiens) (UniProt P04637) (assay: Primary qHTS for small molecule compounds that upregulate eGFP-tagged delta133p53alpha (in N-terminal) cells. (AID 2060322; also: nearly all actives have a fitted effect of over 75% in size;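 as to activation: series mostly up to about 56 µM; 0% = DMSO vehicle and 100% = reference activator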)). Conditions: NCI-H358 eGFP-delta133p53alpha fluorescence, 24 h; activation: stronger effect = higher value.
Cellular tumor antigen p53 (Homo sapiens), sequence (P04637 whole entry, looked up): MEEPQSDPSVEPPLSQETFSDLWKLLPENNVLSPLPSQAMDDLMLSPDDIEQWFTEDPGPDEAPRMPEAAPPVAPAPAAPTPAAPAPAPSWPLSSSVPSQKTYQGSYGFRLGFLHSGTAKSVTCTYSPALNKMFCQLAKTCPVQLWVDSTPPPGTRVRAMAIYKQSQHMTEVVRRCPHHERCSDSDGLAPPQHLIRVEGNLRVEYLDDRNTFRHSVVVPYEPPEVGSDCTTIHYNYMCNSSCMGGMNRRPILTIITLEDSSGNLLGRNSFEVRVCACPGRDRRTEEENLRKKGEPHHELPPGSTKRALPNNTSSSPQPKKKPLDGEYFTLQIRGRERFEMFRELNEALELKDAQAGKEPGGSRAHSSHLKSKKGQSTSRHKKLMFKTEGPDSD
Outline: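 NCI-H358 cells pre-induced 24 h with 10 ng/ml doxycycline to express N-terminal eGFP-delta133p53alpha, then dosed 24 h at 37C without doxycycline; fixed, Hoechst-stained, GFP intensity by laser scanning cytometry, normalized to DMSO (0%) and 57.5 uM 5-azacytidine (100%).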
`C[C@@H]1CC[C@H]2[C@@H](C)C(=O)O[C@@H]3O[C@@]4(C)CC[C@H]1[C@]32OO4` was tested, and the activation was 5.37%. Work on `CC(C)(C)[C@]1(O)C[C@@H]2OC(=O)C[C@@]23C(=O)O[C@@H]2OC(=O)[C@H](O)C213` (stereo not given in full) yielded an activation of 7.05%. With `O=[N+]([O-])c1ccc([As](=O)(O)O)cc1` the activation was -14.2%. In the case of `N[C@@H](Cc1ccc(Oc2cc(I)c(O)c(I)c2)c(I)c1)C(=O)O`, the activation was 11.7%. `CCCCOC(=O)c1ccccc1C(=O)OCc1ccccc1` gave an activation of -2.82%. For `O=C1OC(CCN2CCCCC2)OC1(c1ccccc1)c1ccccc1` (stereo not given), the activation was -20.9%. `Cc1cccc(Cc2cnc[nH]2)c1C` gave an activation of -0.837%. Work on `c1cc2c(c(N3CCNCC3)c1)OCCO2` yielded an activation of -12.6%. `CC[n+]1c(-c2ccccc2)c2cc(N)ccc2c2ccc(N)cc21` was tested, and the Potency was 19.5 µM (active). In the case of `O=C(O)COc1ccccc1`, the activation was -28.8%. With `COc1cc(CC(C)N)c(OC)cc1Br` (stereo not given) the activation was 43.5%. With `CC(C(=O)c1ccccc1)N(C)C` (stereo not given) the activation was 22.6%. In the case of `Cn1cnc(CCN)c1`, the activation was -2.51%. In the case of `C[C@]12Cc3cn[nH]c3C[C@@H]1CC[C@@H]1[C@H]2CC[C@@]2(C)[C@H]1CC[C@]2(C)O`, the activation was -11.9%. `Oc1ccccc1-c1ccccc1` showed an activation of 10%. Work on `ClCCCN1CCN(c2cccc(Cl)c2)CC1` yielded an activation of -2.82%. `CCCN(CCC)CCc1c[nH]c2ccccc12` gave an activation of 22%. `CC[N+]1(CC)CCC(OC(=O)C(O)(c2ccccc2)c2ccccc2)C1` (stereo not given) showed an activation of -15.3%. With `OCCOc1ccccc1` the activation was -20.9%. `CC[C@H]1C=CC=CC[C@@H](C)[C@H](O)[C@@](C)(O)C(=O)[C@@H](C)[C@H](O)[C@@H](C)C(=O)[C@@H](C)[C@H](O)[C@@H](C)C=CC(=O)O[C@@H]2[C@@H](C)[C@H](CC1)O[C@]1(CC[C@H](C)[C@H](C[C@@H](C)O)O1)[C@H]2C` was tested, and the activation was 11.3%. With `OC(c1ccccc1)(c1ccccc1)C1CCNCC1` the activation was -13.4%. Work on `CCN[C@@H](C)Cc1ccccc1` yielded an activation of -10.7%. Molecule `COc1cc(CC#N)cc(OC)c1OC` has an activation of 2.82%. For `CC(=O)[O][Hg][c]1ccccc1`, the Potency was 8.71 µM (active). `CNCC(=O)c1ccc(O)c(O)c1` was tested, and the activation was 8.47%.

— PubChem BioAssay (NCATS)
Potency is read from the fitted curve at half-maximal effect.
